Experimental data from PubChem BioAssay AID1850 (Southern Research Specialized Biocontainment Screening …, 2009).
In all, about 310,000 compounds went through this assay and about 1,000 (0.32%) were called active. No rule for the calls is given here. Only a sample is shown. Entries with a potency or affinity are not part of this list.

Assay: PhoP regulon inhibitors, Salmonella typhi PhoP promoter GFP reporter, confirmatory (AID 1850);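 also: 0% = induced wells with vehicle and 100% = uninduced wells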
Conditions: fluorescence, 4 h, at 50 µM, hits give high values

SMILES | inhibition
[O-]/C(=C(\C(=S)Nc1ccc(SC(F)F)cc1)[n+]1ccccc1)c1cc(Cl)ccc1Cl | -2.27% (inactive)
CCOc1ccc2nc(N(CCN(C)C)C(=O)c3cc4ccccc4cc3OC)sc2c1 | 9.84% (inactive)
COc1ccc(-c2c(C)nn3c(N4CCC5(CC4)OCCO5)cc(C)nc23)cc1OC | -5.4% (inactive)
CCN(CC)CCCNC(=O)Cn1cnc2ccc(S(=O)(=O)N3CCC(C)CC3)cc2c1=O | 5.63% (inactive)
CC(CCc1ccccc1)NC(=O)C1CCCN(C(=O)c2cc3sccc3n2C)C1 (stereo unspecified) | 1.06% (inactive)
CN(C)c1ccc(C2C3C(=O)NC(=O)C3ON2c2ccc(Cl)cc2)cc1 (stereo unspecified) | 1.26% (inactive)
CNCc1ccccc1OCC(=O)Nc1ccccc1 | -6% (inactive)
CC(C)(CO)NCc1ccccc1OCC(=O)Nc1ccccc1 | -11.7% (inactive)
Fc1ccc(C2CCCN2Cc2nc(-c3cnccn3)no2)cc1 (stereo unspecified) | -2.32% (inactive)
CCCCCCCNC(=O)C1(CC2CC(c3ccccc3)=NO2)CCNCC1 (stereo unspecified) | 19.7% (inactive)
CCCCCCCNC(=O)C1(CC2CC(c3cccc(Br)c3)=NO2)CCN(C(=O)Cc2ccc(F)cc2)CC1 (stereo unspecified) | -2.38% (inactive)
CCCCCCCNC(=O)C1(CC2CC(c3cccc(Br)c3)=NO2)CCN(C(=O)C2(C)CC2)CC1 (stereo unspecified) | 1.2% (inactive)
CCCCCCCNC(=O)C1(CC2CC(c3ccc(Cl)cc3)=NO2)CCN(C(=O)C2(C)CC2)CC1 (stereo unspecified) | -16.7% (inactive)
CC(=O)c1c(C)[nH]c(C(=O)NCCN2CCC(C)CC2)c1C | -6.42% (inactive)
CCC(C)Oc1ccc(C(=O)Nc2ccc(CN3CCOCC3)cc2)cc1 (stereo unspecified) | -2.81% (inactive)
COc1cccc(C(C)NC(=O)Nc2cc(Cl)ccc2OC)c1 (stereo unspecified) | 2.05% (inactive)
COc1ccc(C(CC(=O)O)c2ccc3c(c2)OCO3)cc1 (stereo unspecified) | 0.47% (inactive)
CCOc1ccc(OCC)c(NC(=O)Cn2cccc2)c1 | -4.63% (inactive)
O=C(Nc1cccc(NC(=O)c2ccc(-c3ccc(Br)cc3)o2)c1)c1ccco1 | 7.16% (inactive)
Cc1c(C)c2cc(Cl)c(OC(C)C(=O)NCCN3CCOCC3)cc2oc1=O (stereo unspecified) | 14.4% (inactive)
CCOC(=O)Cn1c(COc2ccccc2OC)[n+](C)c2ccccc21 | 1.54% (inactive)
Cn1c(COc2ccccc2O)[n+](C)c2ccccc21 | 4.42% (inactive)
CCCn1c(COc2ccccc2OC)nc2ccccc21 | 4.56% (inactive)
CCn1c(COc2ccccc2C)nc2ccccc21 | 1.26% (inactive)
Clc1cccc(OCCOCCN2CCNCC2)c1Cl | 6.19% (inactive)
Cc1ccc(S(=O)(=O)NCCC(=O)NCCSc2ccc(Br)cc2)cc1 | -3.98% (inactive)
